Test results published in PubChem BioAssay AID1159580 (chemical genetic matrix, 2015).
Where “and” joins values, the source holds several entries; their conditions need not be identical. Identical values can stand only once. The whole screen tested about 5,500 compounds, of which about 2,000 (36%) were called active. Not shown: some 18% with an inconclusive outcome. Cut-off read from the data, not from the text of the source: active = normalized growth mostly below about 0.91 (no sharp cut-off); inconclusive = no clear call, values can overlap the other calls; inactive = mostly above about 0.92. Some of the results follow.

Experiment: chemical genetic growth profiling, strain panel (AID 1159580);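 note: tested at 20 µM; growth read once vehicle control cultures reached saturation at 30 °C; 1 = growth at the plate median or of vehicle wells; lower values mean less growth of the strain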
Details: S. cerevisiae deletion strains, growth OD

Measured: normalized growth

O=c1cc(-c2ccc(O)cc2)oc2cc(O[C@@H]3O[C@H](CO)[C@@H](O)[C@H](O)[C@H]3O[C@@H]3OC[C@](O)(CO)[C@H]3O)cc(O)c12
inactive: locus YAL013W, strain DEP1, active compounds read low 1.01 | locus YAL021C, strain ccr4, active compounds read low 0.998 | locus YAL026C, strain drs2, active compounds read low 1 | locus YAL030W, strain snc1, active compounds read low 1 | locus YBL061C, strain skt5, active compounds read low 1.02 | locus YBR009C, strain hhf1, active compounds read low 1.01 | locus YBR021W, strain FUR4, active compounds read low 0.99 | locus YBR023C, strain chs3, active compounds read low 1.01 | locus YBR171W, strain sec66, active compounds read low 0.982 | locus YBR229C, strain ROT2, active compounds read low 1.01 | locus YBR231C, strain swc5, active compounds read low 1.01 | locus YBR279W, strain paf1, active compounds read low 1.01 | locus YCL011C, strain gbp2, active compounds read low 1.01 | locus YCL016C, strain dcc1, active compounds read low 1 | locus YCL029C, strain bik1, active compounds read low 0.985 | locus YCL061C, strain MRC1, active compounds read low 1.01 | locus YCL069W, strain vba3, active compounds read low 0.994 | locus YCR088W, strain abp1, active compounds read low 0.998 | locus YDL005C, strain med2, active compounds read low 1 | locus YDL035C, strain GPR1, active compounds read low 1.01 | locus YDL040C, strain nat1, active compounds read low 0.997 | locus YDL074C, strain BRE1, active compounds read low 1.02 | locus YDL101C, strain DUN1, active compounds read low 1.02 | locus YDL134C, strain PPH21, active compounds read low 1.03 | locus YDL185W, strain tfp1, active compounds read low 0.981 | locus YDL192W, strain arf1, active compounds read low 0.998 | locus YDR001C, strain nth1, active compounds read low 1 | locus YDR069C, strain doa4, active compounds read low 1.01 | locus YDR101C, strain arx1, active compounds read low 0.963 | locus YDR137W, strain rgp1, active compounds read low 1.01 | locus YDR159W, strain sac3, active compounds read low 1.01 | locus YDR162C, strain NBP2, active compounds read low 1.03 | locus YDR195W, strain ref2 0.991 | locus YDR297W, strain sur2, active compounds read low 1.01 | locus YDR318W, strain mcm21, active compounds read low 1.01 | locus YDR334W, strain swr1, active compounds read low 1.01 | locus YDR335W, strain msn5, active compounds read low 1.01 | locus YDR388W, active compounds read low 0.981 | locus YDR392W, strain spt3, active compounds read low 1.01 | locus YDR502C, strain sam2, active compounds read low 0.993 | locus YEL003W, strain gim4, active compounds read low 1.01 | locus YEL037C, strain rad23, active compounds read low 0.999 | locus YEL061C, strain CIN8 (second series), active compounds read low 1 | locus YEL061C, strain CIN8, active compounds read low 1.01 | locus YER015W, strain faa2, active compounds read low 1.01 | locus YER016W, strain bim1, active compounds read low 1.01 | locus YER110C, active compounds read low 0.984 | locus YER111C, strain swi4, active compounds read low 1 | locus YER155C, strain BEM2 (second series), active compounds read low 1.02 | locus YER155C, strain BEM2, active compounds read low 1.01 | locus YER167W, strain BCK2, active compounds read low 1.01 | locus YFR010W, strain ubp6, active compounds read low 1.02 | locus YGL078C, strain dbp3, active compounds read low 0.997 | locus YGL086W, strain mad1, active compounds read low 0.984 | locus YGL167C, strain pmr1, active compounds read low 1.01 | locus YGL173C, strain kem1, active compounds read low 1.02 | locus YGL227W, strain vid30, active compounds read low 0.994 | locus YGL240W, strain doc1, active compounds read low 1.01 | locus YGL248W, strain PDE1, active compounds read low 1.05 | locus YGL253W, strain hxk2, active compounds read low 0.998 | locus YGR135W, strain pre9, active compounds read low 0.989 | locus YGR252W, strain gcn5, active compounds read low 1.04 | locus YHR013C, strain ard1, active compounds read low 0.988 | locus YHR027C, strain rpn1, active compounds read low 1.01 | locus YHR030C, strain SLT2, active compounds read low 1.01 and 0.992 | locus YHR079C, strain IRE1 (second series), active compounds read low 0.982 | locus YHR079C, strain IRE1, active compounds read low 0.983 | locus YHR094C, strain hxt1, active compounds read low 0.984 | locus YHR129C, strain ARP1, active compounds read low 1.01 | locus YHR142W, strain chs7, active compounds read low 1.01 | locus YHR200W, strain rpn10, active compounds read low 0.995 | locus YIL066C, strain RNR3, active compounds read low 1.02 | locus YIL073C, strain SPO22, active compounds read low 1.01 | locus YIL125W, strain kgd1, active compounds read low 0.989 | locus YIR030C, strain dcg1, active compounds read low 1 | locus YJL092W, strain hpr5, active compounds read low 1 | locus YJL095W, strain BCK1 (second series), active compounds read low 1.01 | locus YJL095W, strain BCK1, active compounds read low 1.06 and 1.01 | locus YJL115W, strain asf1, active compounds read low 0.99 | locus YJL129C, strain trk1, active compounds read low 0.998 | locus YJL134W, strain LCB3, active compounds read low 1.01 | locus YJL154C, strain vps35, active compounds read low 1 | locus YJL164C, strain tpk1, active compounds read low 1.02 | locus YJL166W, strain qcr8, active compounds read low 1.01 | locus YJL168C, strain set2, active compounds read low 0.994 | locus YJL187C, strain SWE1 (second series), active compounds read low 1.02 | locus YJL187C, strain SWE1, active compounds read low 1.01 | locus YJR043C, strain POL32, active compounds read low 1.03 | locus YJR066W, strain TOR1, active compounds read low 0.982
